Screening data from PubChem BioAssay.
Sampled rows, rich in hits. Any-hit rate of the full collection: about 4%.
esBAF inh – Bmi1 luciferase reporter increase in mESCs, primary screen, esBAF inhibitor project, mouse ES cells, Bmi1 luciferase knock-in, single point | AID 602393, 2012 | 350,000 compounds, 2% hits | 24 h; 100% = twice the neutral-well signal | reporter increase, % at 12.5 µM; in the data active = activation above about 40%; inconclusive = no clear call, values can overlap the other calls;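 note: a rise in the Bmi1 reporter signal indicates esBAF inhibition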
Statin myotox sup – suppressors of statin myotoxicity in C2C12 myotubes, primary screen, cell-based, single point, plate reader | C2C12 myotubes + simvastatin, ATP luminescence, 48 h; scaled: DMSO 0, geranylgeraniol control 100 | rescue of ATP level, % at 7.49 µM | 330,000 compounds, 0.78% hits;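 active = mean ATP rescue above about 67%, or every replicate alone reaching that limit, limit read from the data, passing the limit was not always enough; inconclusive = no clear call, values can overlap the other calls; inactive = mean under the limit and some replicate under it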;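 note: myotubes were challenged with 10 µM simvastatin during compound exposure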
EBV LMP1 NFkB – EBV LMP1-driven NF-kappaB luciferase reporter inhibitors, primary screen, cell-based, luminescence, single point. inhibition, % at 12.5 µM. AID 504558, 2011. 350,000 compounds, 0.69% hits. LMP1-induced NF-kappaB luciferase reporter cells; in the data active = inhibition above about 41%; inconclusive = no clear call, values can overlap the other calls
TRPM1 prom inh – inhibitors of MITF-dependent TRPM1 promoter reporter, primary screen, cell-based, SK-MEL-5, single point, luciferase | SK-MEL-5 TRPM1 promoter luciferase, 24 h | inhibition, % at 12.5 µM | 330,000 compounds, 0.83% hits | AID 488899, 2010;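 active = mean inhibition across replicates of 60% or more, whatever share of single replicates reaches that level; inconclusive = some that reach 60%, reason not given; inactive = mean inhibition across replicates below 60%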
Wnt bcat act – Wnt/beta-catenin pathway activators, primary screen, cell-based, plate reader, single point; Wnt/beta-catenin reporter cell assay, activator; activation, % at 9.35 µM; 300,000 compounds, 1.2% hits; AID 743398, 2014; in the data active = activation above about 30%, passing the limit was not always enough; inconclusive = no clear call, values can overlap the other calls
MITF TRPM1 HTS – activators of MITF-driven TRPM1 promoter reporter, primary screen, cell-based, SK-MEL-5, luciferase, single point | SK-MEL-5 TRPM1-promoter luciferase, 24 h; % of positive control, neutral wells = 0 | AID 588334, 2011 | 300,000 compounds, 0.75% hits | activation, % at 12.5 µM;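 active = mean activation of at least 80% with every replicate also reaching 80%; inconclusive = mean reaches 80% but some replicate falls short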
Of the large screens only hits and unclear results are named; the others gave an inactive call.

CCc1cc2c(Sc3nc4ccccc4s3)ncnc2s1	EBV LMP1 NFkB 43 (no result: Wnt bcat act)
O=C(Nc1ccc(F)cc1)c1ccc2snnc2c1	esBAF inh 45.2
COc1ccc(S(=O)(=O)N2CCOCC2)cc1NC(=O)c1cccc(-n2cccc2)c1	none
O=C(Nc1ccc(C(=O)Oc2ccccc2)c(O)c1)c1ccccc1	none (no result: esBAF inh, Statin myotox sup)
CCOc1cccc(C(=O)Nc2ccc(N(CC)CC)cc2)c1	esBAF inh 44 (no result: Wnt bcat act)
COc1ccc(-c2cc3nc4n(c(=O)c3s2)CCCCC4)cc1	Wnt bcat act 37 (no result: MITF TRPM1 HTS)
COc1cc(/C=N/Nc2nc3ccccc3[nH]2)cc(OC)c1O	none (no result: esBAF inh, Statin myotox sup, Wnt bcat act)
Cc1ccc(N=Cc2c(O)c3ccccc3n(C)c2=O)cc1	none (no result: MITF TRPM1 HTS)
Cn1cccc1C(=O)Nc1nc(-c2ccccn2)cs1	EBV LMP1 NFkB 42 (no result: esBAF inh, Statin myotox sup, Wnt bcat act, MITF TRPM1 HTS)
O=[N+]([O-])c1ccc(O)c(N=Cc2sc3ccccc3c2O)c1	none (no result: esBAF inh, Statin myotox sup)
Cc1cc(C(=O)NC2CCCCCCC2)ccc1[N+](=O)[O-]	esBAF inh 66.2, Wnt bcat act 48.0 (no result: MITF TRPM1 HTS)
CCn1cnc2sc(-c3ccccc3)cc2c1=O	esBAF inh 49
O=c1oc(-c2cccs2)nc2scc(-c3cccs3)c12	esBAF inh 64 (no result: Statin myotox sup, MITF TRPM1 HTS)
O=[N+]([O-])c1cccc(-c2csc(N/N=C/c3cccc(O)c3)n2)c1	none
Cc1cccc(C)c1OCc1nc2ccccc2[nH]1	none (no result: esBAF inh, Statin myotox sup)
CN1C(=O)c2cc(NC(=O)c3ccccc3)ccc2OC[C@@H]2O[C@@H](CC(=O)NC3CCCC3)CC[C@@H]21	none (no result: EBV LMP1 NFkB, TRPM1 prom inh, Wnt bcat act, MITF TRPM1 HTS)
CC(C)(C)c1ccc(C(=O)Nc2cccc([N+](=O)[O-])c2)cc1	MITF TRPM1 HTS 87.8 (no result: esBAF inh, Statin myotox sup, Wnt bcat act)
C[C@@H]1CN([C@H](C)CO)S(=O)(=O)c2ccc(C#CC(C)(C)O)cc2O[C@@H]1CN(C)Cc1ccc(-c2ccccc2)cc1	none (no result: EBV LMP1 NFkB, TRPM1 prom inh, Wnt bcat act, MITF TRPM1 HTS)
O=CNCc1nc2ccccc2n1CCCc1ccccc1	none
Cc1ccc(O)c(C(=O)c2cc(C#N)c(=O)n(CC3CCCO3)c2)c1 (stereo unspecified)	Statin myotox sup 95
O=C(Nc1ccc(F)c(Cl)c1)c1csc([C@H]2C[C@H](O)[C@@H](CO)O2)n1	esBAF inh 88, Wnt bcat act 40 (no result: EBV LMP1 NFkB, TRPM1 prom inh, MITF TRPM1 HTS)
Cc1ccc(C(O)c2ncc(-c3ccc4ccccc4c3)[nH]2)cc1 (stereo unspecified)	esBAF inh 53 (no result: EBV LMP1 NFkB, TRPM1 prom inh, MITF TRPM1 HTS)
COc1cc(C)nc(NC(=S)N(C)C(=O)c2ccccc2)n1	Wnt bcat act 46.5 (no result: esBAF inh, Statin myotox sup, EBV LMP1 NFkB, TRPM1 prom inh, MITF TRPM1 HTS)
Oc1ccccc1C=NN=Cc1c(O)ccc2ccccc12	EBV LMP1 NFkB 93, Wnt bcat act 48 (no result: esBAF inh, Statin myotox sup)
Cc1ccc(C)c(NC(=S)c2ccc3ccccc3n2)c1	esBAF inh 76
C=CCNC1=C(Cl)C(=O)c2ccccc2C1=O	TRPM1 prom inh 63 (no result: esBAF inh, Statin myotox sup)
C[C@H]1CN([C@@H](C)CO)C(=O)c2cc(-c3ccncc3)cnc2O[C@@H]1CN(C)C(=O)Nc1ccc2c(c1)OCO2	none (no result: EBV LMP1 NFkB, TRPM1 prom inh, Wnt bcat act, MITF TRPM1 HTS)
Brc1ccsc1/C=N/Nc1ccccc1	Wnt bcat act 41 (no result: esBAF inh, Statin myotox sup, MITF TRPM1 HTS)
CC(C)=CC(=O)Nc1ccc(Cl)cc1	Wnt bcat act 45, MITF TRPM1 HTS 89 (no result: esBAF inh, Statin myotox sup)
CCOC(=O)c1c(N)n[nH]c1-c1ccccc1	none (no result: Wnt bcat act)
Cc1ccnc2c(N3C(=O)C4C5C=CC(C5)C4C3=O)cccc12 (stereo unspecified)	Statin myotox sup 121 (no result: Wnt bcat act)
COC(=O)C[C@H]1C=C[C@@H](NC(=O)C2CC2)[C@@H](CO)O1	Wnt bcat act 45 (no result: esBAF inh, Statin myotox sup, EBV LMP1 NFkB, TRPM1 prom inh, MITF TRPM1 HTS)
O=C(C=Cc1cccnc1)c1ccccc1	none (no result: esBAF inh)
COCCCn1c(SCC(=O)NCc2ccco2)nc2sc3c(c2c1=O)CCC3	Statin myotox sup 132
CCCn1c2c(c(O)c(C(=O)Nc3ccc(OCC)cc3)c1=O)CCCC2	none (no result: Wnt bcat act)
